Experimental findings from PubChem BioAssay AID583 (Sanford-Burnham Center for Chemical Genomics, 2007) are described below.

SMILES strings stand for the structures. Where “and” joins values, the source holds several entries; their conditions need not be identical. Equal entries are not always repeated. In all, about 140,000 compounds went through this assay and about 80 (0.06%) were called active. For the sample, actives were picked, then their nearest neighbours and some compounds at random. Unmarked numbers belong to inactive results. Rule as the data show it: active = displacement above about 50%; inactive = the rest.

For the assay, the target named is Heat shock 70 kDa protein 1A (Homo sapiens) (UniProt P0DMV8). The experiment in a line: small molecules displacing fluorescent ligand from Hsp70 – biochemical, fluorescence polarization, primary screen (AID 583).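 Also: plate controls were vehicle for no effect and reference ligand for full effect.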 Conditions: Hsp70 fluorescence polarization probe displacement, mP; at 20 µM; stronger effect = higher value.
Heat shock 70 kDa protein 1A (Homo sapiens), sequence (P0DMV8 whole entry, looked up): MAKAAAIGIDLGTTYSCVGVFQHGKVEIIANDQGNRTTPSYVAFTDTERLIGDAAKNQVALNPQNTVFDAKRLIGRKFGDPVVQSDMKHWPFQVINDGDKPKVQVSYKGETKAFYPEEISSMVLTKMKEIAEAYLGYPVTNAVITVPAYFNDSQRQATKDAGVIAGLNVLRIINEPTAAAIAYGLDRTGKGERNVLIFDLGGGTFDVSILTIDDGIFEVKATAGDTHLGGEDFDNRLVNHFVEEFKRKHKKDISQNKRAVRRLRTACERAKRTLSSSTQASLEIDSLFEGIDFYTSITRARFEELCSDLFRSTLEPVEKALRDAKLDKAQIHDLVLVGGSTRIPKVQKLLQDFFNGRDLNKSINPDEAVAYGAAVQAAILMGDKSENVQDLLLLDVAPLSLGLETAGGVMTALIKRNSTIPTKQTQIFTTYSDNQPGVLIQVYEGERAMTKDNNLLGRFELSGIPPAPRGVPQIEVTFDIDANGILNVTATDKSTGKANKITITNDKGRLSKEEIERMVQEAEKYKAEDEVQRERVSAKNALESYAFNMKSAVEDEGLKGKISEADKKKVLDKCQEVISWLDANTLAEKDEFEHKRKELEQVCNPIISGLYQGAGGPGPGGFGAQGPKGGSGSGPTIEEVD
With `CN1C(=O)C(C2c3ccccc3C(=O)N2Cc2ccccc2)C(=O)N(C)C1=O` (stereo not given), the displacement was -7%. Then `C=CCN1C(=O)/C(=C\c2cccs2)C(=O)NC1=S`, with 2.1%; and `O=C1NC(=S)N(c2cccc(Br)c2)C(=O)/C1=C/c1ccco1`, with 95.8% (active); and `CCOc1ccc(N2C(=O)NC(=O)/C(=C\c3ccc(C)o3)C2=O)cc1`, with -5.2%. Then `COc1ccc(CN2C(=O)NC(=O)/C(=C\c3ccoc3)C2=O)cc1`, with -10%. Under `C#CCNc1ccncc1S(=O)(=O)NC(=O)NC(C)C` stands 5.1%. With `CC(C)c1ccc(N2C(=O)NC(=O)/C(=C/c3ccco3)C2=O)cc1`, the displacement was -1.4%. Then `c1cc(CN2CCN(C3C4CC5CC(C4)CC3C5)CC2)ccn1` (stereo not given), with 5.7%. Then `CN1C(=O)C(=Cc2cccn2-c2cccc([N+](=O)[O-])c2)C(=O)N(C)C1=O`, with -8.6%; and `O=C1NC(=O)N(c2ccc(Cl)cc2)C(=O)/C1=C/c1ccc(Br)o1`, with -0.1%. Under `CC(C)(C)c1ccc(OCCOc2ccccc2C=C2C(=O)NC(=O)NC2=O)cc1` stands -4.4%; under `CCOC(=O)C1C(=O)NC2(C)CC1c1cc(OC)ccc1O2` (stereo not given), 7.2%.

On to `CN1C(=O)NC(=O)/C(=C/c2ccc(I)o2)C1=O`, for which the displacement was 9.4%. `CCC(C)N=Cc1c(O)n(-c2ccccc2)c(=O)[nH]c1=O` (stereo not given): the displacement is -0.1%.

Regarding `C=CCN1C(=O)NC(=O)C(=Cc2cccn2C)C1=O`, the displacement is 0.2%.

For `COC(=O)C[C@]1(C(=O)OC)CN(C#N)N(c2ccc(Cl)cc2)C12c1ccccc1-c1ccccc12`, the displacement is 10.7%.

As for `CCc1nc2ccccc2c(=O)n1-c1ccc2ccccc2c1`, the displacement is 0.4%. Then `CC(C)C12CN3CCN(CC(C3)C1O)C2` (stereo not given), with 5.4% and 5.3%; and `CCOc1ccc(N2C(=O)/C(=C/c3ccco3)C(=O)NC2=S)cc1`, with 92% (active). Under `O=C1CN=C(c2cccs2)c2c(sc3c2CCCC3)N1` stands 0.2%; under `O=C1NC(=O)N(c2cccc(Br)c2)C(=O)/C1=C/c1ccco1`, 98.6% (active). Under `CCOc1ccc(N2C(=O)/C(=C/c3ccc(Br)o3)C(=O)NC2=S)cc1` stands 84.5% (active).

For the compound `CCOc1ccc(N2C(=O)/C(=C/c3cc(Cl)ccc3O)C(=O)NC2=S)cc1`, the displacement is 0.9%.

Regarding `C=CCN1C(=O)/C(=C\c2cccn2-c2cccc([N+](=O)[O-])c2)C(=O)NC1=S`, the displacement is 60.8% (active). For the compound `CCOc1ccc(NC(=S)NC2CN3CCC2CC3)cc1` (stereo not given), the displacement was -0.4%.

As for `CN1C(=O)NC(=O)/C(=C/c2ccc(Br)o2)C1=O`, the displacement is 2.1%. Under `CCC(=O)N1N=C2C3CCN(CC3)C2C1c1ccc([N+](=O)[O-])cc1` (stereo not given) stands -5.5%; under `CN1CCN(c2nccc3c2ncn3C)CC1`, -5.2%. Consider `CCOc1ccc2ccccc2c1/C=C1\C(=O)NC(=S)N(c2ccccc2)C1=O`, for which the displacement is 3.3%.

Take `CCN1C(=O)/C(=C/c2ccoc2)C(=O)NC1=S`: the displacement is 73.6% (active). Under `Cc1cccc(N2C(=O)NC(=O)C(=Cc3ccco3)C2=O)c1` stands 9.1%; under `O=C1NC(=S)N(c2ccccc2F)C(=O)C1=Cc1ccco1`, 96.8% (active); under `CCOC(=O)N1CCN(C(C)C(=O)c2c[nH]c3ccccc23)CC1` (stereo not given), -0.3%. Then `COc1ccc(N2C(=O)/C(=C/c3ccc(-c4cc(C(=O)O)ccc4Cl)o3)C(=O)NC2=S)cc1`, with 5%. For `CCN1C(=O)/C(=C/c2cccn2C)C(=O)NC1=S`, the displacement was 72.7% (active).

For `c1ccc(CN2CCN(C3CCCCC3)CC2)cc1`, the displacement is -0.7%.

Take `O=S(=O)(c1ccccc1)N1CC1c1ccccc1` (stereo not given): the displacement is 0.1%. For `CCOc1ccc(N2C(=O)/C(=C/c3ccc(C)o3)C(=O)NC2=S)cc1`, the displacement is -26.6%.

As to `COc1ccc(N2C(=O)/C(=C/c3ccc(I)o3)C(=O)NC2=S)cc1`, the displacement was 92% (active).

For the compound `O=C1NC(=S)N(c2cccc(Br)c2)C(=O)/C1=C/C=C/c1ccccc1`, the displacement was -13.2%. Regarding `Cc1ccc(C=C2C(=O)NC(=S)N(c3ccccc3F)C2=O)s1`, the displacement is -0.4%. Then `COc1cc(/C=N/n2cnnc2)ccc1OC(=O)N(C)C`, with 0.2%. Under `Cc1cccnc1NC1=NCC(C)S1` (stereo not given) stands 3.9%; under `O=C1NC(=S)N(c2ccc(F)cc2)C(=O)/C1=C/c1ccc(Br)o1`, 68.7% (active). Then `CN(C)c1ccc(C=C2C(=O)NC(=S)N(c3ccccc3F)C2=O)cc1`, with -0.7%; and `Cn1cccc1/C=C1/C(=O)NC(=S)N(c2ccc(Cl)cc2)C1=O`, with 36.4%. `O=C1NC(=S)N(c2cccc(Br)c2)C(=O)/C1=C/c1cccs1`: the displacement is -3%. Consider `O=C1NC(=S)N(c2cccc(Cl)c2)C(=O)/C1=C/c1ccc(Cl)cc1`, for which the displacement is -2.1%.

With `COc1ccccc1N1CCN(Cc2ccccc2F)CC1`, the displacement is -0.6%.

For the compound `O=C1NC(=O)N(c2ccccc2)C(=O)/C1=C/c1ccoc1`, the displacement is -9.7%. Then `CCOc1ccc(N2C(=O)/C(=C/c3ccc(C)cc3)C(=O)NC2=S)cc1`, with -3.1%; and `C=CCN1C(=O)/C(=C\c2cccn2-c2ccc([N+](=O)[O-])cc2)C(=O)NC1=S`, with 20.3%. Under `O=C1NC(=S)N(c2ccccc2)C(=O)/C1=C/c1ccco1` stands 83.4% (active). Under `CCC1(Cc2ccccc2)C(=O)NC(=O)NC1=O` stands 1.5%; under `Cc1c(C(=O)N2CCC3(CC2)OCCO3)sc2ncnc(N(C)c3ccccc3)c12`, 0.4%.
